Screening results as filed in PubChem.
ERp5 block – inhibitors of human ERp5; Q15084; ERp5 insulin aggregation, absorbance 650 nm, 90 min; inhibition, % at 9.99 µM; 350,000 tested, 0.05% active;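 active = mean replicate inhibition above about 25%, with every replicate also reaching it, limit read from the data, passing the limit was not always enough; inconclusive = only one of those two criteria met; inactive = neither criterion met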
PDI inh – inhibitors of human protein disulfide isomerase | PDI insulin aggregation turbidity, A650, 90 min | AID 588391 | 350,000 tested, 0.052% active | inhibition, % at 10 µM | P07237;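 active = mean inhibition across replicates of 30% or more, whatever share of single replicates reach that level; inconclusive = mean inhibition below 30% while every single replicate reaches 30%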
Rtt109 HAT inh – blocks Candida albicans Rtt109/Vps75 acetyltransferase activity | Q5AAJ8 | AID 540336 | 330,000 tested, 0.16% active | purified Rtt109/Vps75, ThioGlo CoA-SH fluorescence, 4 h | inhibition, % at 34.9 µM;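 active = inhibition of at least 50% in every replicate; inconclusive = best replicate reaches 50% inhibition but some replicates fall short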
SIRT5 block – blocks human SIRT5 desuccinylation of peptide; 330,000 tested, 1.1% active; Purified SirT5, succinyl-peptide AMC, trypsin-coupled fluorescence; inhibition, % at 15 µM; Q9NXA8; in the data active = inhibition above about 15%; inconclusive = no clear call, values can overlap the other calls
Target sequence (Q9NXA8 whole entry, looked up): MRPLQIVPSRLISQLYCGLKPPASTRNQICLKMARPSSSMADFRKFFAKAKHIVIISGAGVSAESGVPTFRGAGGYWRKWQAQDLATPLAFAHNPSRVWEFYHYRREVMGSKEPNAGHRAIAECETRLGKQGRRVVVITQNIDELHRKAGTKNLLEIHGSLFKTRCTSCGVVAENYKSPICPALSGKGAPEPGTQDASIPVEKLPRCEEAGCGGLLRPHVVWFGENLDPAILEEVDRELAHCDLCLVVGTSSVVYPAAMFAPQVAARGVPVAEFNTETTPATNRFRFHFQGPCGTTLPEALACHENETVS
DENV2 CPE rescue – DENV2-induced cell death inhibition; DENV2-infected cells, cytopathic effect rescue, plate reader; CPE inhibition, % at 9.99 µM; 350,000 tested, 1.7% active; in the data active = CPE inhibition above about 20%, passing the limit was not always enough; inconclusive = no clear call, values can overlap the other calls; tested in BHK-21 cells;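 also: 0% = median of neutral control wells and 100% = median of positive control wells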
* = called active by the depositor; ? = inconclusive; nt = not tested or not shown; ! = not active in a repeat. Most compounds without a hit are left out; they make up all but 2.3% or so of the library.

SMILES | ERp5 block | PDI inh | Rtt109 HAT inh | SIRT5 block | DENV2 CPE rescue
Cc1ccc2[nH]c(C(=O)N3CCN(C=O)CC3)cc2c1 | 6 | 1 | -2 | 16* | 0
C[C@H]1CN([C@@H](C)CO)S(=O)(=O)c2ccc(C3=CCCC3)cc2O[C@@H]1CN(C)C(=O)Cc1ccncc1 | 1 | nt | nt | 4 | 31*
COc1ccccc1/C=C/C1=NC(=C\C=C/c2ccccc2)/C(=O)O1 | 2 | 0 | 2 | 21* | nt
C[C@H]1CCCCO[C@H](CN(C)C(=O)Nc2ccc3c(c2)OCO3)[C@@H](C)CN([C@@H](C)CO)C(=O)c2cc(NS(=O)(=O)c3ccc(Cl)cc3)ccc2O1 | -2 | nt | nt | 2 | 52*
O=C(NCC[C@H]1CC[C@@H](NC(=O)c2cccnc2)[C@H](CO)O1)Nc1ccc(Cl)cc1 | 0 | nt | nt | -4 | -3
COCCn1nnnc1C(c1cc2cc(C)ccc2[nH]c1=O)N1CCN(C2CCCCC2)CC1 (stereo not given) | -4 | 12 | 3 | 3 | 30*
CCN(CC)CCCNc1nc(C)cc(COC)c1C#N | 1 | 12 | 10 | -6 | 45*
COc1ccccc1NC(=O)N[C@@H]1CC[C@@H](CCn2cc(-c3cccnc3)nn2)O[C@H]1CO | -2 | nt | nt | 1 | 6
COc1ccc(C#Cc2cnc3c(c2)C(=O)N([C@@H](C)CO)C[C@@H](C)[C@@H](CN(C)C(C)=O)O3)cc1 | 7 | nt | nt | -2 | -1
C[C@@H]1CN([C@@H](C)CO)C(=O)c2cc(Br)cnc2O[C@@H]1CN(C)Cc1ccncc1 | 0 | nt | nt | -5 | -4
CN(C)CCCNC(=O)[C@@H]1[C@@H](CO)[C@@H]2Cn3c(ccc(C4=CCCC4)c3=O)[C@H]1N2Cc1cocn1 | 6 | nt | nt | -21 | 4
Cc1ccc(C(=O)NC(=S)c2c(C)cc3ccccn23)cc1 | 2 | -4 | nt | nt | 85*
CCCCNC(=O)c1nn2c(C(F)(F)F)cc(-c3ccccc3)nc2c1Br | 5 | 11 | -1 | 2 | 38*
COc1ccccc1/C=C/C=O | -12 | nt | nt | 0 | 25*
CCC(=O)Nc1ccc2c(c1)C(=O)N(C)[C@@H]1CC[C@H](CC(=O)N[C@H](C)c3ccccc3)O[C@@H]1CO2 | 2 | nt | nt | 15* | ?
CC=Cc1ccc2n(c1=O)C[C@@H]1[C@@H](CO)[C@H](C(=O)NCc3ccccc3)N(S(C)(=O)=O)[C@H]21 (mixture of isomers) | 0 | nt | nt | -6 | -3
C[C@H]1CN([C@@H](C)CO)C(=O)c2cc(C#Cc3cccc(F)c3)cnc2O[C@@H]1CN(C)CC1CCCC1 | -4 | nt | nt | 23* | 15
CCN(CC)CCNC(=O)c1ccc(NC(=O)Cc2ccc(OC)c(S(=O)(=O)N3CCOCC3)c2)cc1 | -2 | 4 | -5 | 4 | 40*
COc1cccc(NC(=O)N(C)C[C@@H]2OCc3cn(nn3)CCCC(=O)N([C@H](C)CO)C[C@H]2C)c1 | 2 | 2 | nt | 23*! | 38*!
COCCNC(=O)C[C@H]1C[C@@H]2c3cc(NC(=O)Nc4ccc(OC)cc4)ccc3O[C@@H]2[C@H](CO)O1 | 0 | nt | nt | nt | ?
Cc1ccc(Cc2c(-c3ccc(Cl)cc3)nc3ccc(Cl)cn23)cc1 | -6 | 3 | nt | -4 | -2
CC(C)NC(=O)N[C@H]1CC[C@H](CCNC(=O)C2CCCC2)O[C@@H]1CO | 2 | nt | nt | 25* | ?
CC(=O)N(C)C[C@H]1[C@H](c2ccc(-c3ccc(F)cc3)cc2)[C@@H](CO)N1C(C)=O | 3 | nt | nt | 2 | 33*
CC(C)CC#Cc1cnc2c(c1)C(=O)N([C@@H](C)CO)C[C@H](C)[C@@H](CN(C)Cc1ccc(C(=O)O)cc1)O2 | -6 | nt | nt | -7 | -1
CC(=O)Oc1ccc(/C=C2/SC(=S)N(Cc3ccccc3)C2=O)cc1 | -2 | -12 | 8 | 16* | 6
CNC[C@H]1OCCCC[C@H](C)Oc2ccc(NS(=O)(=O)c3c(C)noc3C)cc2C(=O)N([C@H](C)CO)C[C@H]1C | nt | nt | nt | nt | -9
N#C[C@H]1[C@@H](c2ccccc2C2=CCCC2)[C@H](CO)N1C(=O)C1CCC1 | -1 | nt | nt | 2 | -5
C[C@@H]1CN([C@H](C)CO)C(=O)Cc2cc(NS(=O)(=O)c3ccc(Cl)cc3)ccc2O[C@@H]1CN(C)Cc1ccc(C(F)(F)F)cc1 | 3 | nt | nt | -3 | -11
CO[C@H]1CN(C)C(=O)c2ccc(NC(C)=O)cc2OC[C@H](C)N(C(=O)c2ccncc2)C[C@@H]1C | 1 | nt | nt | 0 | -11
